Where “and” joins values, the source holds several entries; their conditions need not be identical. Equal entries are not always repeated. Records with an inconclusive call do not appear. Calls of active or inactive are those of the source. Unless noted, calls come from the whole dose curve; as a rule, active = well fitted curve in the direction sought with a large enough effect in the repeat runs; inconclusive = weak or mixed curves; inactive = no such curve, though single readings can be large; an effect the other way counts as inactive or inconclusive.
Experiments:
[1] = qHTS assay to identify small molecule antagonists of the androgen receptor (AR) signaling pathway - cell viability counter screen (AID 743033; note: nearly all actives have a fitted effect of over 45% in size; note: potency is the fitted concentration of half-maximal effect)
[2] = qHTS assay to identify small molecule antagonists of the androgen receptor (AR) signaling pathway using the MDA cell line - cell viability counter screen (AID 743041; note: nearly all actives have a fitted effect of over 45% in size; note: potency is the fitted concentration of half-maximal effect)
In short: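 MDA-kb2 AR-luc human breast carcinoma cells (MMTV-luciferase, AR/GR responsive) were treated with compounds plus R1881 agonist for 16 h at 37 °C. Viability was read as CellTiter-Fluor fluorescence in the same wells as the reporter assay.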

[3] = qHTS assay to identify small molecule antagonists of the thyroid receptor (TR) signaling pathway - cell viability counter screen (AID 743064); note: nearly all actives have a fitted effect of over 50% in size; note: potency is the fitted concentration of half-maximal effect
In short: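 In-well cytotoxicity read by CellTiter-Fluor (30 min, 37 C) following 23.5 h exposure of GH3 cells bearing a TRE-luciferase sensor. Compounds were added alongside 1 nM (final) T3 to drive TR transactivation.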

[4] = qHTS assay to identify small molecule antagonists of the thyroid receptor (TR) signaling pathway (AID 743065); note: nearly all actives have a fitted effect of over 55% in size; note: potency is the fitted concentration of half-maximal effect
In short: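 GH3.TRE-Luc rat pituitary cells carrying two TR response elements driving luciferase were plated for 4 h, given compound plus 1 nM T3 (final), and incubated 23.5 h at 37 C. ONE-Glo luminescence measured reporter inhibition; CellTiter-Fluor fluorescence tracked cytotoxicity.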

[5] = qHTS assay to identify small molecule antagonists of the estrogen receptor alpha (ER-alpha) signaling pathway - cell viability counter screen (AID 743074; calls by dose curve; note: nearly all actives have a fitted effect of over 45% in size)
[6] = molecular target: Estrogen receptor (Homo sapiens) (UniProt P03372); experiment: qHTS assay to identify small molecule agonists of the estrogen receptor alpha (ER-alpha) signaling pathway (AID 743075; calls by dose curve)
Sequence of Estrogen receptor (Homo sapiens) (P03372 whole entry, looked up): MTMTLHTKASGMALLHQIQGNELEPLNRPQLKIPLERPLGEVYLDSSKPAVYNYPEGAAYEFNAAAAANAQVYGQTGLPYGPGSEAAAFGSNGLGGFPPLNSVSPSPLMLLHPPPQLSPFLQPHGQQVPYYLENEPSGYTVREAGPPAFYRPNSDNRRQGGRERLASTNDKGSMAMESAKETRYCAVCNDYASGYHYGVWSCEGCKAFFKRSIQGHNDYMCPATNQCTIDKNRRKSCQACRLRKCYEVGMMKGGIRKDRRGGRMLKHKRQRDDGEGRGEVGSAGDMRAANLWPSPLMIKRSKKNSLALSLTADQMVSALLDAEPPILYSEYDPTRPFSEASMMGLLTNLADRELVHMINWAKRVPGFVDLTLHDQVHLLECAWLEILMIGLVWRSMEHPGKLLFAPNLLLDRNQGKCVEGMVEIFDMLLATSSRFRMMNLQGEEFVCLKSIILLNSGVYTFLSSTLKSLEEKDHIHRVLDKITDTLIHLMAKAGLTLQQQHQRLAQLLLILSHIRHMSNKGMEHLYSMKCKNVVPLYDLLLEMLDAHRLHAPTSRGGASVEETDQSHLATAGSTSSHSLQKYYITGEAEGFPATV

[7] = molecular target: Estrogen receptor (Homo sapiens) (UniProt P03372); experiment: qHTS assay to identify small molecule agonists of the estrogen receptor alpha (ER-alpha) signaling pathway using the BG1 cell line (AID 743079); conditions: BG1Luc4E2 cells, ERE-luciferase agonist, 22 h; activation: at 70.3 µM (top of the series); note: nearly all actives have a fitted effect of over 20% in size; note: potency is the fitted concentration of half-maximal effect
Aromatase (Homo sapiens) = Aromatase (Homo sapiens) (UniProt P11511); experiment: qHTS assay to identify aromatase inhibitors (AID 743083); note: nearly all actives have a fitted effect of over 55% in size; note: potency is the fitted concentration of half-maximal effect
Sequence of Aromatase (Homo sapiens) (P11511 whole entry, looked up): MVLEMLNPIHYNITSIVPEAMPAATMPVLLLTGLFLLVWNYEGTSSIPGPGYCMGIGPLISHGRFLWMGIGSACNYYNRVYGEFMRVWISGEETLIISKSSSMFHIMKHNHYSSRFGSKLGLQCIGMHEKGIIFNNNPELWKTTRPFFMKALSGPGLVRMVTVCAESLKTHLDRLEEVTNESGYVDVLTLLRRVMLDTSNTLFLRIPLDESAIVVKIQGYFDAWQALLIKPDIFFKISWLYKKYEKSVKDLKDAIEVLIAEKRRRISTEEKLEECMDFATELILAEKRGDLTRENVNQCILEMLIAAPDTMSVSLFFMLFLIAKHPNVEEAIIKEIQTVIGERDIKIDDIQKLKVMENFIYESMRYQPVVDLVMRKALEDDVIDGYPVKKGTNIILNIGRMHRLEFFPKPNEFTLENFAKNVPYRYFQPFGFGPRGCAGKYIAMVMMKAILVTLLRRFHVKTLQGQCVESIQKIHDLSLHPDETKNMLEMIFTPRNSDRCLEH

[8] = qHTS assay for identifying genotoxic compounds that show differential cytotoxicity against isogenic chicken DT40 cell lines with known DNA damage response pathways - wild type cell line (AID 743012); note: nearly all actives have a fitted effect of over 60% in size; note: potency is the fitted concentration of half-maximal effect
In short: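 Parental DNA repair-proficient DT40 cells, 300 per well, were pre-incubated ~0.5 h at 37 C/5% CO2, pin-dosed with compounds in DMSO, then incubated 40 h. Viability was read as CellTiter-Glo luminescence after 30 min at room temperature.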

[9] = qHTS assay for identifying genotoxic compounds that show differential cytotoxicity against isogenic chicken DT40 cell lines with known DNA damage response pathways - Rad54/Ku70 mutant cell line (AID 743015); note: nearly all actives have a fitted effect of over 60% in size; note: potency is the fitted concentration of half-maximal effect
[10] = system: thyroid hormone receptor (rat, GH3 cells); experiment: qHTS assay to identify small molecule agonists of the thyroid receptor (TR) signaling pathway (AID 743066; calls by dose curve)
[11] = qHTS assay to identify small molecule antagonists of the estrogen receptor alpha (ER-alpha) signaling pathway using the BG1 cell line - cell viability counter screen (AID 743081);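 note: compound given together with 17beta-estradiol as the ER stimulus; nearly all actives have a fitted effect of over 45% in size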; note: potency is the fitted concentration of half-maximal effect
[12] = molecular target: Estrogen receptor (Homo sapiens) (UniProt P03372); experiment: qHTS assay to identify small molecule antagonists of the estrogen receptor alpha (ER-alpha) signaling pathway (AID 743069; active = well fitted curve in the direction sought with a large enough effect in the signal ratio in the repeat runs, not every such curve was filed as active; the % refers to the signal ratio; note: potency is the fitted concentration of half-maximal effect)
In short: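 HEK293 cells stably carrying an ER-alpha-UAS-bla beta-lactamase reporter were pre-cultured overnight in 2% charcoal-stripped FBS medium. Test compounds in DMSO were added together with 17beta-estradiol for 18 hr at 37C. Read-out was fluorescence after 2 hr with LiveBLAzer B/G FRET substrate at room temperature.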

[13] = qHTS assay to identify small molecule antagonists of the estrogen receptor alpha (ER-alpha) signaling pathway using the BG1 cell line (AID 743080; calls by dose curve;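 note: BG1 cells stimulated with 17beta-estradiol alongside compound; nearly all actives have a fitted effect of over 25% in size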)
In short: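 Readout is ONE-Glo luminescence, taken 30 min at room temperature after reagent addition, preceded by a CellTiter-Fluor viability read; BG1-Luc-4E2 cells had received compound and 17beta-estradiol for 21.5 h at 37 C.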

[14] = qHTS assay for identifying genotoxic compounds that show differential cytotoxicity against isogenic chicken DT40 cell lines with known DNA damage response pathways - Rev3 mutant cell line (AID 743014); note: nearly all actives have a fitted effect of over 55% in size; note: potency is the fitted concentration of half-maximal effect
[15] = molecular target: Androgen receptor (Homo sapiens) (UniProt P10275); experiment: qHTS assay to identify small molecule agonists of the androgen receptor (AR) signaling pathway (AID 743036; active = well fitted activation curve with a large enough effect in the signal ratio in the repeat runs, with a control signal flat, not every such curve was filed as active; the % refers to the signal ratio)
Sequence of Androgen receptor (Homo sapiens) (P10275 whole entry, looked up): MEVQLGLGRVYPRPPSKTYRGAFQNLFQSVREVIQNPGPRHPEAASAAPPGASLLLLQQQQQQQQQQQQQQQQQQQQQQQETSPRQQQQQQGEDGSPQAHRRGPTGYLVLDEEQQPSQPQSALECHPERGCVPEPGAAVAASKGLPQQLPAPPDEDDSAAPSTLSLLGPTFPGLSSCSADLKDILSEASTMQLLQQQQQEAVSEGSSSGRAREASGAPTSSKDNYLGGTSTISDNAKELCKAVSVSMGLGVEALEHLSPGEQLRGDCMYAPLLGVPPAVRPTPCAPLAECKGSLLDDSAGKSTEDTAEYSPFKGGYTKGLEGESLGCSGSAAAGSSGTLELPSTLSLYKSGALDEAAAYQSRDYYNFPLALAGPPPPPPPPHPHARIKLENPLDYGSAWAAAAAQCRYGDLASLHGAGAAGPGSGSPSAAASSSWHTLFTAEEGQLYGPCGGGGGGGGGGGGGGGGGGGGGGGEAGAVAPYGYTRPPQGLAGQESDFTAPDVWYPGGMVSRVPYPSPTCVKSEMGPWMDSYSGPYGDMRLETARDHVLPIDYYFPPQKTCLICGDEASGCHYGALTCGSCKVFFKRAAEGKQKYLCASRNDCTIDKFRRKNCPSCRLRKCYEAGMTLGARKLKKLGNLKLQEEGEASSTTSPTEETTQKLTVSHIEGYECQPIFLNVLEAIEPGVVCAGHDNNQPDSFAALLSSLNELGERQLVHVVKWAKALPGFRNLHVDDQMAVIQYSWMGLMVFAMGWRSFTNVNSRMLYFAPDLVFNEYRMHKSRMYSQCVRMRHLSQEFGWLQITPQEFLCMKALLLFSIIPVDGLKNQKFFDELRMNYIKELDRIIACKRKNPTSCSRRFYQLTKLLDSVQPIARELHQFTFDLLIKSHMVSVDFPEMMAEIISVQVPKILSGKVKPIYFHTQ
In short: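 Activation was read as beta-lactamase FRET signal from LiveBLAzer B/G substrate, added for 2 h at room temperature. Before that, GeneBLAzer AR-UAS-bla GripTite (HEK293) cells had 16 h compound exposure at 37C.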

[16] = molecular target: Androgen receptor (Homo sapiens) (UniProt P10275); experiment: qHTS assay to identify small molecule agonists of the androgen receptor (AR) signaling pathway using the MDA cell line (AID 743040; note: nearly all actives have a fitted effect of over 20% in size)
In short: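 MDA-kb2 breast carcinoma cells stably carrying an MMTV-driven luciferase reporter (AR- and GR-responsive) were seeded and held 5 h at 37C, 0% CO2, then exposed to compounds in DMSO for 16 h. Luminescence was read 30 min after ONE-Glo addition.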

[17] = molecular target: Androgen receptor (Homo sapiens) (UniProt P10275); experiment: qHTS assay to identify small molecule antagonists of the androgen receptor (AR) signaling pathway using the MDA cell line (AID 743042; note: nearly all actives have a fitted effect of over 55% in size; note: potency is the fitted concentration of half-maximal effect)
In short: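 MDA-kb2 cells (human breast carcinoma, stably carrying an MMTV-luciferase reporter responsive to AR and GR) were plated at 3,000 cells/well and preincubated 5 hr at 37C, then given compound plus R1881 agonist for 16 h. ONE-Glo luminescence was read.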

[18] = molecular target: Androgen receptor (Homo sapiens) (UniProt P10275); experiment: qHTS assay to identify small molecule antagonists of the androgen receptor (AR) signaling pathway (AID 743035; active = well fitted inhibition curve with a large enough effect in the signal ratio in the repeat runs, not every such curve was filed as active; the % refers to the signal ratio)
In short: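 HEK293 cells stably carrying a UAS-driven beta-lactamase reporter (AR-UAS-bla GripTite) were plated for 4 h at 37C, then given compound and the agonist R1881 and incubated 16 h. Reporter activity was read by LiveBLAzer B/G FRET fluorescence after 2 h at room temperature.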

Measured: Potency

CN1CCc2cc(Cl)c(O)cc2[C@H]2c3ccccc3CC[C@@H]21
inactive: [1] | [2] | [5] | [6] | [7] | Aromatase (Homo sapiens)
active: [3] 13.3 µM | [4] 13.3 µM

CN1C(=O)[C@@H](NC(=O)c2cc3ccccc3[nH]2)N=C(c2ccccc2)c2ccccc21
inactive: [1] | [2] | [10] | [5] | [11]
active: [8] 10.6 µM | [9] 18.8 µM | [4] 5.96 µM

CCCCC(CC)COC(=O)c1ccccc1C(=O)OCC(CC)CCCC (stereo not given)
inactive: [9] | [1] | [10] | [12] | [6] | [7] | [13] | [11] | Aromatase (Homo sapiens)

CC(C)=CCN1CC[C@@]2(C)c3cc(O)ccc3C[C@@H]1[C@@H]2C
inactive: [1] | [10] | [12] | [6] | [7] | [11] | Aromatase (Homo sapiens)
active: [14] 26.9 µM | [9] 60.2 µM | [4] 21.4 µM

COc1ccc(Cc2nccc3cc(OC)c(OC)cc23)cc1OC
active: [8] 4.03 µM | [9] 7.17 µM | [17] 9.02 µM
inactive: [1] | [15] | [16] | [3] | [10] | [5] | [11] | Aromatase (Homo sapiens)

CC(C)Br
inactive: [8] | [9] | [1] | [3] | [4] | [10] | [12] | [5] | [6] | [7] | [13] | [11] | Aromatase (Homo sapiens)

CCC1COC(Cn2cncn2)(c2ccc(Cl)cc2Cl)O1 (stereo not given)
active: [9] 19.3 µM | Aromatase (Homo sapiens) 24.3 µM
inactive: [1] | [2] | [3] | [4] | [10] | [12] | [5] | [6] | [7] | [11]

CC(=O)C(Cl)C(=O)N(C)C (stereo not given)
inactive: [1] | [2] | [3] | [10] | [12] | [5] | [6] | [7] | [13] | [11] | Aromatase (Homo sapiens)
active: [14] 24.3 µM | [9] 61.1 µM

O=NN(CCO)CCO
inactive: [8] | [9] | [1] | [18] | [15] | [16] | [17] | [3] | [4] | [10] | [12] | [5] | [6] | [7] | [13] | [11] | Aromatase (Homo sapiens)

[O]=[Cr](=[O])([OH])[O][Cr](=[O])(=[O])[OH]
active: [1] 7.83 µM and 21.8 µM | Aromatase (Homo sapiens) 13.3 µM and 2.46 µM and 2.43 µM
inactive: [16] | [2] | [17] | [10] | [12] | [5] | [6] | [7] | [13] | [11]

CSC1=N[C@@](C)(c2ccccc2)C(=O)N1Nc1ccccc1
active: [8] 1.54 µM | [14] 1.72 µM | [9] 1.54 µM | [2] 48.6 µM | [4] 6.86 µM
inactive: [10] | [5]

CC(C)c1c(CN(C)C(C)Cc2ccccc2)n(C)n(-c2ccccc2)c1=O (stereo not given)
inactive: [1] | [3] | [10] | [12] | [5] | [6] | [7] | [13] | [11] | Aromatase (Homo sapiens)
active: [4] 11.4 µM

Nc1ccc(N=Nc2ccccc2)cc1
active: [8] 61.1 µM | [9] 56.1 µM | [3] 56.1 µM | [7] 14.1 µM | [11] 43.3 µM
inactive: [4] | [10] | [6] | Aromatase (Homo sapiens)

CCNS(=O)(=O)C(F)(F)C(F)(F)C(F)(F)C(F)(F)C(F)(F)C(F)(F)C(F)(F)C(F)(F)F
inactive: [1] | [15] | [16] | [2] | [17] | [3] | [4] | [10] | [5] | [11] | Aromatase (Homo sapiens)

COP(=S)(OC)Oc1ccc([N+](=O)[O-])c(C)c1
inactive: [9] | [1] | [2] | [3] | [4] | [10] | [5] | [6] | [7] | [13] | [11]

CCOC(=O)CCN(SN(C)C(=O)Oc1cccc2c1OC(C)(C)C2)C(C)C
inactive: [1] | [2] | [3] | [4] | [5] | [6] | [7] | [13] | [11] | Aromatase (Homo sapiens)
active: [8] 17.2 µM | [9] 21.7 µM

O.O.O.O=C([O-])[C@H]([O-])[C@@H]([O-])C(=O)[O-].O=C([O-])[C@H]([O-])[C@@H]([O-])C(=O)[O-].[K+].[K+].[Sb+3].[Sb+3]
inactive: [14] | [1] | [10] | [5] | [6]
active: [9] 3.46 µM | [12] 17.5 µM [inhibitor]

CCCCCCCc1ccc(O)cc1
inactive: [1] | [15] | [16] | [2] | [17] | [10] | [12] | [5] | [6] | [13] | [11]
active: [8] 21.7 µM | [9] 19.3 µM | [7] 24.3 µM

Reference: PubChem BioAssay (Tox21)
